Rows were chosen to be rich in hits. Some 3.3% of all compounds tested hit in one or more screens of this group.
USP2a inh – qHTS Assay for Inhibitors of Ubiquitin-specific Protease USP2a Using CHOP2 as the Reporter; Ubiquitin carboxyl-terminal hydrolase 2 (Homo sapiens), O75604; AID 463254, 2010; USP2 core, Ub-CHOP2 coupled fluorogenic reporter, 485/531; Potency, µM (series often up to 38.3 µM), inactives show at the top dose activity change, negative = inhibition, hits mostly inhibitors; actives 0.01% (n = 330,000);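 further: potency means the concentration at half of the fitted maximal effect; plate controls were DMSO wells for no effect and full inhibition by NEM control for full effect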
Target sequence (O75604 whole entry, looked up): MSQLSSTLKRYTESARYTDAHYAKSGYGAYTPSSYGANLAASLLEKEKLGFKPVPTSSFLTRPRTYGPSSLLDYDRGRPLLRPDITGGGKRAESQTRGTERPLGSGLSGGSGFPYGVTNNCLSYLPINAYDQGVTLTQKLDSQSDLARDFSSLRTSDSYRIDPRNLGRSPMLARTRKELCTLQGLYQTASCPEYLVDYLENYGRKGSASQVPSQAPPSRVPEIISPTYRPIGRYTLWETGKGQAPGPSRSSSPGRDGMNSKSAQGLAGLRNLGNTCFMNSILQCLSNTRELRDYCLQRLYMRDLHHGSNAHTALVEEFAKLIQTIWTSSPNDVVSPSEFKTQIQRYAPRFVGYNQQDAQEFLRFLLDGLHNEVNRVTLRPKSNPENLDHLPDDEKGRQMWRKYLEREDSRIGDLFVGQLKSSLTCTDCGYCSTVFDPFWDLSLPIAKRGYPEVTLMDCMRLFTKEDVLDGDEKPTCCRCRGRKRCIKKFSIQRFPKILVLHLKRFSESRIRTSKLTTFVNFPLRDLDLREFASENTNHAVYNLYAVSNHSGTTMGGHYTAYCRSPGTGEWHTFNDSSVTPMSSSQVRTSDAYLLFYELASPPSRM
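Cell-free coupled assay: 10nM USP2 core preincubated 30min RT with compound in Tris-HCl pH 8.0/CaCl2/CHAPS buffer, then 25nM Ub-CHOP2 and 25nM reporter substrate; fluorescence (Ex 485/Em 531) read after 60min RT, normalized to NEM inhibition, concentration-response curves fitted.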
PLK1 PBD block – qHTS for Inhibitors of PLK1-PDB (polo-like kinase 1 - polo-box domain): Primary Screen. Serine/threonine-protein kinase PLK1 (Homo sapiens), P53350. Plk1 PBD binding of FITC phosphopeptide, fluorescence polarization. Potency, µM, inactives show max response, negative = inhibition, actives largely listed as inhibitors. actives 2.8% (n = 360,000). AID 720504, 2013; further: potency means the concentration at half of the fitted maximal effect; series mostly up to about 57 µM; nearly all actives have a fitted effect of over 65% in size
PI5P4Ka inh – qHTS for Inhibitors of phosphatidylinositol 5-phosphate 4-kinase (PI5P4K); max response, %; AID 652105, 2013; actives 1.2% (n = 330,000); PI5P4Kalpha enzyme, ADP-Glo luminescence, 60 min; stronger effect = lower value; Phosphatidylinositol 5-phosphate 4-kinase type-2 alpha (Homo sapiens), P48426; active means max response of -50% or lower; inconclusive means between -30% and -50%; inactive means -30% or higher; further: value at the top dose of about 77 µM
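ADP-Glo luminescence end-point after a 60 min room-temperature kinase reaction. PI5P4Kalpha and substrate in HEPES pH 7.4 buffer with EGTA, 0.1% CHAPS and 5% DMSO; ATP at 5 microM final.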
USP1 inh – Inhibitors of USP1/UAF1: Primary Screen; Potency, µM (doses to about 57.1 µM), for the others: top-dose activity change, negative = inhibition, actives largely listed as inhibitors; actives 0.23% (n = 390,000); recombinant USP1/UAF1, Ub-Rhodamine cleavage fluorescence; Ubiquitin carboxyl-terminal hydrolase 1 (Homo sapiens), O94782; further: potency means the concentration at half of the fitted maximal effect; nearly all actives have a fitted effect of over 60% in size
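High-throughput fluorogenic screen: 1nM USP1/UAF1 complex, Ub-Rho substrate 150nM final, 50mM HEPES pH 7.8 with 0.5mM EDTA, 0.1 mg/ml BSA, 1mM TCEP and 0.01% Tween-20.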
WRN inhibitor – qHTS for Inhibitors of WRN Helicase; Bifunctional 3'-5' exonuclease/ATP-dependent helicase WRN (Homo sapiens), Q14191; WRN helicase unwinding, fluorescent forked duplex, kinetic; Potency, µM (titrated, usually from 114 µM), for inactives: at the highest dose activity change, negative = inhibition, usual class: inhibitors; actives 0.46% (n = 360,000); further: potency means the concentration at half of the fitted maximal effect; nearly all actives have a fitted effect of over 55% in size
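Enzyme (20 nM final) and test compound sit together 15 min at room temperature before substrate addition. Substrate is a single-forked duplex oligonucleotide (100 nM) labelled with fluorophore and quencher, with 2 mM ATP; helicase unwinding raises red fluorescence, read kinetically.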
An asterisk follows results filed as active; ? = inconclusive; / = not tested or not shown; ! = not confirmed by another sample; [ ] = another dose, or the depositor's remark. Unless noted, the call rests on the fitted dose curve; in most records, active means well fitted curve in the direction sought with a large enough effect; inconclusive means small, poorly fitted or top-dose-only effect, or another doubt; inactive means no such curve, though single readings can be large; an effect the other way counts as inactive or inconclusive. Unless noted, on the % scale 0 is the no-effect control and ±100 the full control effect.

SMILES	USP2a inh	PLK1 PBD block	PI5P4Ka inh	USP1 inh	WRN inhibitor
Cc1ccc(-c2nnc(Nc3ccc(O)cc3)c3ccccc23)cc1S(=O)(=O)NCC1CCCO1 (stereo unspecified)	/	/	/	-26%	/
FC(F)(F)Oc1ccc(NC(=S)NCCCN2CCOCC2)cc1	-1%	12µM*	-4	-21%	1%
NC(=O)CC(NSc1ccccc1[N+](=O)[O-])C(=O)O (stereo unspecified)	4%	3.8µM*	-57*	12%	-3%
COc1cc(/C=N/NC(=O)c2ccc(NS(=O)(=O)c3cccs3)cc2)cc(OC)c1O	2%	-1%	-60*	-22%	-13%
CCN(CC)c1ccc(NC(=O)CSc2ccsc2[N+](=O)[O-])c(C)c1	1%	24µM*	?	-13%	?
CC(C(=O)Nc1ccccc1-c1ccccc1)N1CCN(Cc2ccccc2)CC1 (stereo unspecified)	0%	17µM*	-6	-18%	8%
CCN1CC=C2C(C#N)=C(N)C(C#N)(C#N)[C@H](c3cccc(OC)c3OC)[C@H]2C1	13%	?	/	32µM*	0%
O=C(Nc1ccc2nc(SCC(=O)N3CCOCC3)sc2c1)c1ccccc1Cl	/	/	/	-23%	/
CC1(NC(=O)/C=C/c2nc3ccccc3s2)CCS(=O)(=O)C1 (stereo unspecified)	0%	-10%	-56*	-22%	4%[11.6 µM]
COc1cc(Cl)c(C)cc1NC(=O)CNC(=O)Cn1ccc2ccccc2c1=O	/	/	/	-6%	/
Cc1cc(/C=C2\SC(=S)NC2=O)c(C)[nH]1	4%	-19%	-77*	-24%	-9%[11.6 µM]
CCCCCC(O)(CCN1CCCCC1)c1ccc(OCC)cc1 (stereo unspecified)	-3%	17µM*	4	2%	-8%
Cc1cc(=O)[nH]c(CN2CCC(c3ccccc3)CC2)n1	3%	-12%	-5	-15%	6%
O=C(CN1CCN(c2ccccc2)CC1)Nc1nccs1	3%	-1%	7	-8%	3%
S=c1[nH]nc(-c2cc(-c3ccccc3)n[nH]2)n1/N=C/C(Br)=C/c1ccccc1	2%	?	?	0%	45µM*
CCCCCn1c(CCCNC(=O)c2cccc(C)c2)nc2ccccc21	/	/	/	6%	/
CSc1ccccc1NC(=O)C1=CC(c2ccc3c(c2)OCO3)=NS(=O)(=O)N1C	/	/	/	-14%	/
CC(/C=C/c1ccco1)=N/NC(=O)c1ccc(C)nc1	8%	-1%	1	-5%	-11%
S=c1[nH]nc(Cc2ccc(Cl)cc2)o1	8%	34µM*	-20	-4%	-7%
COC(=O)C1=C(C)N(CCCC(=O)O)C(=O)NC1c1ccc(OC)cc1 (stereo unspecified)	/	4%	-62*	-30%	3%
CCCCN(C)C(=O)c1ccc2c(c1)N(Cc1cccc(F)c1)C(=O)c1ccccc1S2	/	/	/	-35%	/
COc1cc2[nH]c(=S)nc(NCCc3ccc(C)cc3)c2cc1OC	5%	30µM*	-18	-16%	-7%
CCc1ccc2nc(NC(=O)c3ccc(N4C(=O)CCC4=O)cc3)sc2c1	-1%	2%	-1	-15%	-2%
COc1ccc(N2CCN(C(CNS(=O)(=O)c3c(C)cc(C)cc3C)c3ccco3)CC2)cc1 (stereo unspecified)	/	/	/	-26%	/
COc1ccc(CCNC(=O)CSc2nnc(-c3ccc(C)cc3)c(-c3ccc(C)cc3)n2)cc1OC	/	/	/	-18%	/
SMILES	USP2a inh	PLK1 PBD block	PI5P4Ka inh	USP1 inh	WRN inhibitor
CC(=O)Nc1ccc(SC[C@H](Cc2ccccc2)N2CCN(CCc3ccccc3)CCC2=O)cc1	3%	12µM*	-3	-20%	-9%
CCCNC(=O)c1ccc(C2SCC(=O)N2Cc2ccccc2)cc1 (stereo unspecified)	-1%	-1%	-4	-18%	-5%
CN(C)C(=S)N=c1ssc(=S)n1Cc1cccnc1	/	27µM*	4	-19%	-26%
Cc1ccnc(NC(=O)c2ccccc2[N+](=O)[O-])c1	0%	9.5µM*	-7	-7%	4%
CCCC(=O)Nc1ccc(NC(=O)Cc2ccccc2)cn1	-2%	-7%	-8	-1%	2%
O=C(NC(=S)N(Cc1ccccc1)Cc1ccccc1)C1CCCCC1	0%	-1%	4	-6%	-1%
O=c1c2ccccc2cnn1-c1ccc2ccccc2c1	-2%	-8%	/	3%	-4%
COc1ccc(C(=O)/C(=C\c2ccco2)N2C=CC=CC2=C(C#N)C#N)cc1	3%	21µM*	-7	-24%	?
Cc1ccc(N=Nc2ccc3ccccc3c2O)cc1	0%	?	48	-18%	?
CCN(CC)C(=O)c1sc(NC(=O)c2ccoc2C)c(C(=O)OC)c1C	0%	21µM*	1	3%	-2%
O=C(Cc1ccsc1)Nc1cc(F)ccc1F	3%	-3%	4	-26%	-3%
S=c1[nH]nc(-c2ccc(Br)cc2)n1Cc1ccccc1	-4%	12µM*	?	-16%	-31%
CN(C)c1ccc(CN(Cc2ccco2)C(=O)COc2ccc(F)cc2)cc1	/	/	/	-26%	/
COc1cc2c3c(c1)C(C)CC(C)(C)N3C(=O)C2=O (stereo unspecified)	1%	-18%	-11	?	-6%
c1ccc(CCc2nn3c(C4COc5ccccc5O4)nnc3s2)cc1 (stereo unspecified)	-4%	24µM*	/	?	-7%[57.1 µM]
COC(=O)Nc1ccc(SCC(=O)c2cccc([N+](=O)[O-])c2)cc1	3%	13µM*	1	-19%	21%
CCC(CO)NC(=O)C(=O)Nc1c2c(nn1-c1ccc(F)cc1)CSC2 (stereo unspecified)	/	/	/	-12%	/
O=C(Nc1ccc(S(=O)(=O)Nc2nccs2)cc1)c1nn(-c2ccccc2)ccc1=O	-1%	?	?	-21%	79µM*
CC(C)(C)NC(=O)NC(=O)CN1CCN(Cc2ccccc2)CC1	-6%	30µM*	-4	-17%	3%
O=C(Nc1ccccc1O)c1ccc2c(c1)C(=O)N(N1C(=O)c3ccccc3C1=O)C2=O	0%	-12%	-17	-6%	-36%
Cc1ccc(-n2c(=O)c3c(C)c(C(=O)N(C)C)sc3n(CC(=O)N(C)c3ccccc3)c2=O)cc1C	/	/	/	-9%	/
CCOc1ccc(NC(=O)C(C)Sc2nnc3cc(C)c4ccccc4n23)cc1 (stereo unspecified)	/	/	/	-6%	/
